# Laboratory results: publication PMC7862700, “An all-to-all approach to the identification of sequence-specific readers for epigenetic DNA modifications on cytosine”
# Key:
# Assay in all cases: DAPPL (digital affinity profiling via proximity ligation, sequencing); 10 mM Tris-HCl pH 7.5, 50 mM NaCl, 1 mM DTT, 4% glycerol, room temperature, 30 min; GST-TFs on glutathione beads, 16-mer random dsDNA library, 0.1% formaldehyde crosslink after washing; high values mean tight binding
# Conditions in all cases: protein: recombinant; tags: N-terminal GST; dsDNA, one strand shown
# FLI1 = molecular target: T1, FLI1 (Homo sapiens, UniProt Q01543 1-452)
# T1 sequence: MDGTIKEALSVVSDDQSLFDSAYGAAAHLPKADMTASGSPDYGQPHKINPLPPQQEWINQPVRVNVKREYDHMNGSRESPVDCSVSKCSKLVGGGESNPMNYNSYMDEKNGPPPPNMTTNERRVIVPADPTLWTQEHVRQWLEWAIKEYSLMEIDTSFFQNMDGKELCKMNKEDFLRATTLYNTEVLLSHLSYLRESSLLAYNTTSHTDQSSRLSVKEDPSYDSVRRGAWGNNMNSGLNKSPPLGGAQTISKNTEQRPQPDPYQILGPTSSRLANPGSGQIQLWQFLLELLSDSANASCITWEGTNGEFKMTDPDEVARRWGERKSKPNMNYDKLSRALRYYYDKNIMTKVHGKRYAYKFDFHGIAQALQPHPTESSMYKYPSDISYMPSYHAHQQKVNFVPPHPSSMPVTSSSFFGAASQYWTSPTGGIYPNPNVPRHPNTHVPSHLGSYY
# Summary of the method: (§1)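 Binding signal is each hexamer's read frequency for a factor divided by its frequency in the tag-only sample. The factors were GST-fused human transcription factors from yeast, captured on glutathione beads, DNA-barcoded and pooled with that sample. Pools were incubated with 200 nmole of a random double-stranded 16-mer DNA library in Tris/NaCl/DTT/glycerol buffer at room temperature for 30 min, then washed, crosslinked with 0.1% formaldehyde, proximity-ligated with BsaI/T4 ligase (1 h, 37 °C), PCR-amplified and sequenced on an Illumina NextSeq500.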
# ELK1 = molecular target: T2, ELK1 (Homo sapiens, UniProt P19419 1-428)
# T2 sequence: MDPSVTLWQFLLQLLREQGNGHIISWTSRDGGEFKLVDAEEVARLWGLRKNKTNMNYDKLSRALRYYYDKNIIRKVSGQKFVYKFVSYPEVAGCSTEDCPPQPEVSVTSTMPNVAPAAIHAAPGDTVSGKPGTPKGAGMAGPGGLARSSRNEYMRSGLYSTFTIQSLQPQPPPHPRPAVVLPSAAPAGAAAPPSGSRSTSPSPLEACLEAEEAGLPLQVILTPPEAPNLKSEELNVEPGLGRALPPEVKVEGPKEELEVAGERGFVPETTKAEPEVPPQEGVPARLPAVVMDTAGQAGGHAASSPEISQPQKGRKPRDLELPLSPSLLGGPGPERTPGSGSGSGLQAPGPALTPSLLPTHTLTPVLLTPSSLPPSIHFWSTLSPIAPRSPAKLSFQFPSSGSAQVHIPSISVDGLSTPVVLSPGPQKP
# Summary of the method: as §1
# GABPA = molecular target: T3, GABPA (Homo sapiens, UniProt Q06546 1-454)
# T3 sequence: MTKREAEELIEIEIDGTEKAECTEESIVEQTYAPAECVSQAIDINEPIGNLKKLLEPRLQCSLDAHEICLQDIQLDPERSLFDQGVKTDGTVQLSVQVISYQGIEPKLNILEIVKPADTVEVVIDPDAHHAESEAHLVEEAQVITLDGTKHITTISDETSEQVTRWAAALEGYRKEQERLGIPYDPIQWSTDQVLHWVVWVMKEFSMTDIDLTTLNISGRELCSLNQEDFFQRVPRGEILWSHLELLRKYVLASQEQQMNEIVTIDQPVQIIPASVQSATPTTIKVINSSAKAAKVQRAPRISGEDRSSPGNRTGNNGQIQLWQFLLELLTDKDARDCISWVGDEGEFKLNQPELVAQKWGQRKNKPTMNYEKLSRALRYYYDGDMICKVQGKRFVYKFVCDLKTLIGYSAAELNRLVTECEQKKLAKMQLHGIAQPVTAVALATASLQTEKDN
# Summary of the method: as §1
# ERG = molecular target: T4, ERG (Homo sapiens, UniProt P11308 1-479)
# T4 sequence: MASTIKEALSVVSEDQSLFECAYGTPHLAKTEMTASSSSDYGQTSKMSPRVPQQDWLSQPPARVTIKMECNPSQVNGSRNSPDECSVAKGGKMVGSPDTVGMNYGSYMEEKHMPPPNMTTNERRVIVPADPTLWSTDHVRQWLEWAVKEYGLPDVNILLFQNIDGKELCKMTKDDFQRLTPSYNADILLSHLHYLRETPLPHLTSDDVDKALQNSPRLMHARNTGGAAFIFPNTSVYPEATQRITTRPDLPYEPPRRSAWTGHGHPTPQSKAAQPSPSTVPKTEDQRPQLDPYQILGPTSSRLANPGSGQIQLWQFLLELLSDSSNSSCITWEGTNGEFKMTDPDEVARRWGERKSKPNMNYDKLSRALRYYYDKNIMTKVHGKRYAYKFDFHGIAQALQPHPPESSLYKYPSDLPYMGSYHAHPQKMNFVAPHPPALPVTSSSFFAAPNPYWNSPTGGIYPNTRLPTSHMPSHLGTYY
# Summary of the method: as §1
# ELF1 = ELF1 (Homo sapiens, UniProt P32519 1-619)
# Summary of the method: as §1
# EHF = molecular target: T5, EHF (Homo sapiens, UniProt Q9NZC4 1-300)
# T5 sequence: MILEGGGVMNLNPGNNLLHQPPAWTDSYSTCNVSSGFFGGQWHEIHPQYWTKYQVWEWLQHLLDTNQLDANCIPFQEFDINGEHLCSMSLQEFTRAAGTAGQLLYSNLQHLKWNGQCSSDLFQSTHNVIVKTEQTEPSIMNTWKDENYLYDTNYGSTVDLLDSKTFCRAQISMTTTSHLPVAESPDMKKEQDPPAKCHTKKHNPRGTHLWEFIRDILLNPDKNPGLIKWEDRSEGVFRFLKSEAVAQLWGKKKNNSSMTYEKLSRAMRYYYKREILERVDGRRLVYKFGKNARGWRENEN
# Summary of the method: as §1
# SPI1 = SPI1 (Homo sapiens, UniProt P17947 1-270)
# Summary of the method: as §1
# SPIB = SPIB (Homo sapiens, UniProt Q01892 1-262)
# Summary of the method: as §1
# FEV = molecular target: T6, FEV (Homo sapiens, UniProt Q99581 1-238)
# T6 sequence: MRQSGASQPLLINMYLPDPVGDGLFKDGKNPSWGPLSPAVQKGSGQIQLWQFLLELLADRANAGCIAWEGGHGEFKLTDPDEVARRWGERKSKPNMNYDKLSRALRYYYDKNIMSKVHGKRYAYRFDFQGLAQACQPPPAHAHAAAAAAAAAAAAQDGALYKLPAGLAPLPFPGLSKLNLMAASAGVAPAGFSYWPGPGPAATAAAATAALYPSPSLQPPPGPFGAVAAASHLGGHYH
# Summary of the method: as §1
# ETV5 = ETV5 (Homo sapiens, UniProt P41161 1-510)
# Summary of the method: as §1
# Sequence of SPIB (Q01892 whole entry): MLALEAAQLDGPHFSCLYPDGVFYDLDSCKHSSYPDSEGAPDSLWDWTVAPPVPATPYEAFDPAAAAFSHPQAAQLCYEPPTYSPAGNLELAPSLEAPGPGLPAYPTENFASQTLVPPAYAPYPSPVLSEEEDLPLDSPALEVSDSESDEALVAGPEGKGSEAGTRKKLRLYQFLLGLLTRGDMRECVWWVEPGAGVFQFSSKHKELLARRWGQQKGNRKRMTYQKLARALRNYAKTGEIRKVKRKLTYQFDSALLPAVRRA
# Sequence of ETV5 (P41161 whole entry): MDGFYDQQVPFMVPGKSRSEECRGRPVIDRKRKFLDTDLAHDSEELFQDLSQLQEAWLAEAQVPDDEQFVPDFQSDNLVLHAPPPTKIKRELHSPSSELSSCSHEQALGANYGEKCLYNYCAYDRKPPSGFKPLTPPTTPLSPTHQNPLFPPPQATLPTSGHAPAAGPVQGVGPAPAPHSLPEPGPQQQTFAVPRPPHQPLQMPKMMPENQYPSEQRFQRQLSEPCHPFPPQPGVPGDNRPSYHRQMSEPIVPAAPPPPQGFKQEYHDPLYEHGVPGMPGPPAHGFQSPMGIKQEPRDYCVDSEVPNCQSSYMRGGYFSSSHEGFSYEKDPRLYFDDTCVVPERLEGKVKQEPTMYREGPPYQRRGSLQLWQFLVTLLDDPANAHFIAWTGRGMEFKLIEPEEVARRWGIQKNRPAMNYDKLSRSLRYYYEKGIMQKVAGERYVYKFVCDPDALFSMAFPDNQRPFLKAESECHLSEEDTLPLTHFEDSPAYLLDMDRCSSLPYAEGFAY
# Sequence of ELF1 (P32519 whole entry): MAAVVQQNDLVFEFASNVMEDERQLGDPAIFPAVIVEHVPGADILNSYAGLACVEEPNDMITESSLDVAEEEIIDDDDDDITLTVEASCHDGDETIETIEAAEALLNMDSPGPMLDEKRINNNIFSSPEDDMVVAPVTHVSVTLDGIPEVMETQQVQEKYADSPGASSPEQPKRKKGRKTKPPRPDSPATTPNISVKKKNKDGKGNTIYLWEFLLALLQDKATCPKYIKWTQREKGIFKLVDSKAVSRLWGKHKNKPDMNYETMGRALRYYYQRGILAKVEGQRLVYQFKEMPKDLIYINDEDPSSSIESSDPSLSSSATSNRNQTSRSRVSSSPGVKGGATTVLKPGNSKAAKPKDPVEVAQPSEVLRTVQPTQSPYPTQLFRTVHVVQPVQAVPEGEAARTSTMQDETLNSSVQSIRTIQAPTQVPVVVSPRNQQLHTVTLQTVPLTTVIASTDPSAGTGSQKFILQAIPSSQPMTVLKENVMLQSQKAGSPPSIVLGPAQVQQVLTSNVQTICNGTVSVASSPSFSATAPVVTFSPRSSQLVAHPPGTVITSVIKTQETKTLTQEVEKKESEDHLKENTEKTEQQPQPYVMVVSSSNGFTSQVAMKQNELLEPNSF
sequence,measurement,setting,value
GCTATC,binding signal,FLI1,"1.07 fold enrichment (6-mer frequency, TF over GST control)"
same,binding signal,ELK1,"1.07 fold enrichment (6-mer frequency, TF over GST control)"
same,binding signal,GABPA,"1.1 fold enrichment (6-mer frequency, TF over GST control)"
same,binding signal,ERG,"1.13 fold enrichment (6-mer frequency, TF over GST control)"
same,binding signal,ELF1,"1.14 fold enrichment (6-mer frequency, TF over GST control)"
same,binding signal,EHF,"1.14 fold enrichment (6-mer frequency, TF over GST control)"
same,binding signal,SPI1,"1.12 fold enrichment (6-mer frequency, TF over GST control)"
same,binding signal,SPIB,"1.1 fold enrichment (6-mer frequency, TF over GST control)"
same,binding signal,FEV,"1.08 fold enrichment (6-mer frequency, TF over GST control)"
same,binding signal,ETV5,"1.09 fold enrichment (6-mer frequency, TF over GST control)"
